Screening data deposited in PubChem BioAssay by several laboratories.
The list is not random: actives were taken first. Their share in the collection is about 3%.
KLF5 inh – KLF5 expression inhibitors, primary screen, DLD-1 cells, luminescence; inhibition, % at 5 µM; AID 1700, 2009; 0.23% of 290,000 active; DLD-1 KLF5 promoter-luciferase reporter;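 active = inhibition above a per-plate limit of that plate's mean compound inhibition plus 3 SD, cut at about 60% in these data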;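 note: higher means less KLF5 promoter-driven luciferase light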
aSyn UTR inh – MLPCN primary screen, SNCA 5' untranslated region; alpha-synuclein 5'UTR reporter, inhibitor activity; inhibition, % (tested at 7.5 µM); 0.82% of 300,000 active; in the data active = inhibition above about 60%; inconclusive = no clear call, values can overlap the other calls;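 note: H4 neuroglioblastoma cells stably carrying SNCA 5'UTR luciferase fusion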
IEC-6 tox – cytotoxicity in IEC-6 intestinal epithelial cells, primary screen, cytotoxicity control for KLF5 inhibitor project, cell-based, luminescence. inhibition, % at 5 µM. 0.78% of 290,000 active. IEC-6 cytotoxicity, luminescence viability
CSC inhib – cancer stem cell viability inhibitors, primary screen, luminescence. inhibition, % at 7.5 µM. 1.1% of 300,000 active. cancer stem cell-like cells viability. AID 2717, 2010; in the data active = inhibition above about 75%; inconclusive = no clear call, values can overlap the other calls; tested in HMLE shEcad cells
SKKanGAS inh – S. pyogenes SKKanGAS growth inhibitors in kanamycin, primary screen, streptokinase expression inhibitor project, SKKanGAS strain, BacTiter-Glo luminescence. 1.3% of 300,000 active. 6 h. inhibition, % at 7.5 µM;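 active = mean replicate score, as percent of positive control median, at least 50; inconclusive = mean below 50 but one replicate at or above 50; inactive = mean and every replicate below 50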;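 note: strain carries kanamycin resistance gene driven by streptokinase promoter and grows in 40 µg/ml kanamycin; loss of luminescence reflects streptokinase promoter inhibition or plain growth inhibition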
IEC-6 tox confirm – cytotoxic compounds in IEC-6 epithelial cells, confirmation, cytotoxicity control, cell-based, luminescence; 63% of 1,900 active; inhibition, % at 5 µM; shares compounds with IEC-6 tox; IEC-6 rat intestinal epithelial viability
Numbers stand for hits; 0 = inactive; ? = inconclusive; - = no result shown; ! = not confirmed by another sample. Cut-off read from the data, not from the text of the source, unless noted: active = inhibition above about 22%; inactive = the rest.

SMILES	KLF5 inh	aSyn UTR inh	IEC-6 tox	CSC inhib	SKKanGAS inh	IEC-6 tox confirm
CCOC(=O)c1ccc(N2CCOCC2)c(NC(=O)c2c(-c3ccccc3)noc2C)c1	0	0	61	0	0	50
COc1ccc(-c2nc3n(c(=O)c2C#N)CCCS3)cc1	0	0	0	0	0	-
COc1cc(C(=O)NCCOc2cc(C)cc(C)c2)cc(OC)c1OC	0	0	62	0	0	42
O=C(COc1ccccc1-c1ccccc1)NN=C1CCCC1	0	0	53	0	0	0
COc1cc(-c2noc(C)c2C#Cc2ccc(N)cc2)cc(OC)c1OC	0	88	87	108	0	64
C1CCN(CCCNC2C3CC4CC(C3)CC2C4)C1 (stereo not given)	0	0	0	0	0	-
O=S(=O)(Nc1nc2ccccc2nc1Cl)c1ccccc1	0	0	0	0	0	-
CCOc1ccc(Cn2cc(F)c(=O)[nH]c2=O)cc1	0	0	0	0	0	-
Cc1ccc2cccc(NS(=O)(=O)c3ccccc3)c2n1	0	0	99.4	0	54.9	100.4
CN(CC(=O)NCCc1ccccc1)Cc1ccco1	0	0	0	0	0	-
NC(=O)CC(NC(=O)c1ccccc1)c1ccc(N2CCCCCCC2)c([N+](=O)[O-])c1 (stereo not given)	0	0	0	0	0	-
Cc1ccc(CSCC(=O)Nc2ccccc2C(=O)O)cc1	0	0	29	0	0	25
COc1cccc(/C=N/NC(=O)c2cc(-c3cccn3C)n[nH]2)c1	0	0	0	0	0	-
CN(C)CCn1c2ccccc2c2nc3ccc([N+](=O)[O-])cc3cc21	0	104	82	?	0	51
O=C(N/N=C/C(Br)=C/c1ccccc1)c1cccs1	0	0	0	0	0	-
COc1ccc(Nc2c3c(nc4ccccc24)CCC3)cc1	0	0	0	0	0	-
O=C(O)COc1ccccc1C(Nc1cccnc1)c1cc(Cl)c2cccnc2c1O (stereo not given)	0	0	0	-	0	-
Cc1cccc(CS(=O)(=O)c2ncc(Cl)c(C(=O)Nc3c(C)cccc3C)n2)c1	0	0	35	-	0	0
Cc1ccc(Oc2nc3ccccn3c(=O)c2/C=C(\C#N)C(=O)NC2CCS(=O)(=O)C2)c(C)c1 (stereo not given)	0	0	56	0	0	34
O=S(=O)(Nc1cccc2ncccc12)c1cccs1	0	0	99.6	0	87.2	102.4
CS(=O)(=O)c1sc(C#N)c2c1C(=O)CC(c1ccccc1)C2 (stereo not given)	0	81	75	110	0	0
COc1ccc(N(C(=O)CNC(=O)c2ccco2)C(C(=O)NCC2CCCO2)c2ccccc2)cc1 (stereo not given)	0	0	0	0	0	-
COc1ccc(N(C(=O)CCl)C(C(=O)NCCc2ccccc2)c2cccs2)cc1Cl (stereo not given)	0	0	78	109	0	42
Cc1cc(C(=O)NC2CCCc3c2cnn3-c2ccc(C)c(C)c2)n(C)n1 (stereo not given)	0	0	38	0	0	27
CC(C)COc1ccc(C2NC(=O)NC2=O)cc1 (stereo not given)	0	0	0	-	0	-
SMILES	KLF5 inh	aSyn UTR inh	IEC-6 tox	CSC inhib	SKKanGAS inh	IEC-6 tox confirm
C/C(=N\N=C(N)N)c1cc(Cl)ccc1Cl	0	65	31	0	0	0
COc1ccc(N2CCCC2)c(NC(=O)c2ccc([N+](=O)[O-])o2)c1	0	0	33	0	0	0
CC(C)COc1ccc(S(=O)(=O)n2cc(F)c(=O)[nH]c2=O)cc1	0	0	85.4	0	0	0
CCc1ccc(S(=O)(=O)Nc2ccc(O)c3c(=O)cc(-c4ccccc4Cl)oc23)cc1	-	0	-	0	0	-
CCc1cc(C(=O)NC2CCCc3c2cnn3-c2cccc(C)c2C)n(C)n1 (stereo not given)	0	0	31	0	0	25
O=C(N/N=C/c1cccn1-c1cccc(C(=O)O)c1)Nc1ccccc1	0	0	0	0	0	-
O=C(Nc1ccc(NC(=S)NC(=O)C(c2ccccc2)c2ccccc2)cc1)c1ccccc1	0	0	0	0	0	-
OC(CNCc1ccc(Cl)cc1)C(F)(F)F (stereo not given)	0	0	0	0	0	-
Cc1c(CCC(=O)NCC(=O)NCC(=O)O)c(=O)oc2cc3oc4c(c3cc12)CCCC4	0	0	0	0	0	-
Cc1cc(Nc2ccccc2Cl)nc(-c2ccccc2O)n1	0	0	0	0	0	-
COc1ccc(Nc2nnc(C)c(=O)[nH]2)c(OC)c1	0	0	0	0	0	-
CC1CCC(C(C)C)C(OC(=O)Cn2c(-c3ccccc3)[n+](C)c3ccccc32)C1 (stereo not given)	0	76.9	27.6!	0	0	0
Cc1ccc(CNC(=O)c2ccc(Cl)c(S(N)(=O)=O)c2)n1C	0	0	0	0	0	-
COc1ccc(NS(=O)(=O)c2ccc3ccccc3c2)c2ncccc12	0	0	60.2	-	94.3	52.3
OCCCNc1c2ccccc2nc2ccccc12	0	0	39	0	0	26
NC1=C(Br)C(=O)c2ccccc2C1=O	0	65.4	29.2	0	0	0
CC(=O)Nc1nc(-c2ccc3c(c2)CCN3C(=O)C2CC2)c(C)s1	0	0	49	-	0	0
CCC(CC)C(=O)c1c[nH]c(C(=O)NN)c1	0	0	30	0	0	0
CSc1ncc(Cl)c(C(=O)Nc2cccc(C)c2)n1	0	0	0	0	0	-
COc1cc(OC)nc(Oc2cc(C=O)ccc2OC)n1	0	0	0	0	0	-
COc1cc(S(=O)(=O)NCC(c2ccco2)N2CCCCC2)ccc1NC(C)=O (stereo not given)	-	-	-	0	-	-
COc1ccc(C(=O)c2ccc(N(C)C)cc2)c2ccccc12	0	74	78	-	0	58
CC12CCC(C(=O)Nc3ccncc3)(CC1O)C2(C)C (stereo not given)	0	0	0	-	0	-
CCN1CCN(C(=S)Nc2cc(S(=O)(=O)N(CC)CC)ccc2C)CC1	0	0	0	0	0	-
COc1ccc(C)cc1NC(=O)CNC(c1ccccc1)c1ccc(C)cc1 (stereo not given)	0	103	69	0	0	51
SMILES	KLF5 inh	aSyn UTR inh	IEC-6 tox	CSC inhib	SKKanGAS inh	IEC-6 tox confirm
C=CCn1c(SCC(=O)c2cccs2)nc2sc(C)cc2c1=O	0	0	65.9	0	0	44.4
Cc1ccc2sc(N(CCCN(C)C)C(=O)CCS(=O)(=O)c3ccccc3)nc2c1C	0	0	24	0	0	0
CCN(CC)c1ccc2cc(-c3nc4ccccc4n3C)c(=O)oc2c1	0	0	84	0	0	66
Cc1ccc(S(=O)(=O)N/N=C2/CC(c3ccccc3)Oc3ccccc32)cc1[N+](=O)[O-] (stereo not given)	0	0	0	0	0	-
COc1ccc(N(CC(=O)Nc2ccccc2OC)S(=O)(=O)c2ccc(NC(C)=O)cc2)cc1	0	0	38	0	0	32
CCn1cc(C(=O)N[C@@H](CCSC)C(=O)NCCCOC)c(=O)c2cc3c(cc21)OCO3	0	0	0	0	0	-
Cc1ccc(N/N=C(\Cc2nc3ccccc3[nH]2)c2ccccc2)cc1	0	-	55	92	-	61
O=C(Nc1ccc2c(c1)OCO2)C(=O)c1c[nH]c2ccccc12	0	0	0	0	0	-
